{"source": "ChEMBL document CHEMBL4513216", "about": "“Probing the Open Global Health Chemical Diversity Library for Multistage-Active Starting Points for Next-Generation Antimalarials” (ACS Infect Dis, 2020)", "note": "The campaign covered roughly 69,000 compounds. About 8,600 (12%) showed an effect of 50% or more. What follows is part of a selection rich in strong results, with near analogues and random picks from the rest."}
{"test_system": "Plasmodium berghei", "experiment": "Screen against P. berghei liver stage (PbLuc), transformed with Luciferase, at 10uM", "type": "functional, HepG2", "details": "tested at 10 uM", "units": {"INHIBITION": "%"}}
{"compound": "NC(=O)CC1CCN(C(=O)NCCc2ccc(Cl)s2)CC1", "INHIBITION": -17.6}
{"compound": "Cc1ccc2c(n1)N(CCN(C)C)CCN(C(=O)c1ccc[nH]1)C2", "INHIBITION": 10.8}
{"compound": "O=C(c1ccncc1)N1C[C@@H](OCc2cccnc2)[C@H]2OCCC[C@H]21", "INHIBITION": 10.6}
{"compound": "CN(Cc1ccc(Cl)c(F)c1)C(=O)CCc1ccncc1", "INHIBITION": 56.5}
{"compound": "CCN(CC)C(CNC(=O)c1cccnc1-n1cncn1)c1ccsc1", "note": "(stereo not given)", "INHIBITION": 21.1}
{"compound": "CN(C)S(=O)(=O)N1CCN(C(=O)c2cc(-c3ccccc3)[nH]n2)CC1", "INHIBITION": 18.5}
{"compound": "CCO[C@@H]1CCN(C(=O)c2cnc(C)cn2)[C@@H]1Cc1cnn(C)c1", "INHIBITION": 53.2}
{"compound": "COCCNC(=O)c1ccc(NCc2csc(C)n2)cc1Cl", "INHIBITION": 16}
{"compound": "CCN1CCC2(CC1)CC(COC)N(Cc1csc(C)n1)C2", "note": "(stereo not given)", "INHIBITION": 8.85}
{"compound": "CCn1nccc1S(=O)(=O)N1CCC2(CCCN(C(C)C)C2=O)C1", "note": "(stereo not given)", "INHIBITION": 33}
{"compound": "Cc1ccc(CN2CCCC(c3nn(C)c4nccnc34)C2)s1", "note": "(stereo not given)", "INHIBITION": 37.6}
{"compound": "COc1cccc(N2CCC(CNc3cc(C)nc4ncnn34)C2)c1", "note": "(stereo not given)", "INHIBITION": 65.5}
{"compound": "O=S(=O)(Cc1ccon1)N1CCN(c2ccncc2Cl)CC1", "INHIBITION": 38.9}
{"compound": "O=C(CCOc1ccccc1)N1CCCC(c2ncc[nH]2)C1", "note": "(stereo not given)", "INHIBITION": 52.7}
{"compound": "O=C(CN1CCC(c2nnc(C(F)(F)F)o2)CC1)Nc1cccnc1", "INHIBITION": -17.8}
{"compound": "Cc1cc(NC(=O)c2ccc(-n3ncc(C#N)c3N)cc2)n(C)n1", "INHIBITION": 11.2}
{"compound": "COc1ccc(-n2cc3[nH]c(=O)n(Cc4cccc(F)c4)n3c2=O)cc1", "INHIBITION": -67}
{"compound": "O=C(C1CCCO1)N1CCc2onc(-c3ccc(Cl)cc3)c2C1", "note": "(stereo not given)", "INHIBITION": 59.1}
{"compound": "CNc1cc2c(nn1)CCN(C(=O)c1cc(C)n(C3CC3)c1C)C2", "INHIBITION": 79.1}
{"compound": "CC(=O)N1CCC(Cc2cnc(C(=O)N3CCCC3)cn2)C1", "note": "(stereo not given)", "INHIBITION": 7.52}
{"compound": "COc1ccc(OC)c(CN2CCN(Cc3cscn3)CC2)c1", "INHIBITION": 1.06}
{"compound": "Cc1ccc(CN2CCN(c3cncc(N(C)C)n3)CC2=O)cc1C", "INHIBITION": 56.3}
{"compound": "CCOc1nnc(CN2CCN(CCOC)C(CC)C2)s1", "note": "(stereo not given)", "INHIBITION": 28.6}
{"compound": "Cc1nc(CNC(C)c2ccc(S(=O)(=O)N(C)C)cc2)no1", "note": "(stereo not given)", "INHIBITION": 45.7}
{"compound": "CCC[C@@H]1CN(C(=O)c2cnc3ccccc3c2)C[C@H]1NS(C)(=O)=O", "INHIBITION": 51.1}
{"compound": "c1ccc(CN2CCN3C[C@H](Oc4cncnc4)C[C@H]3C2)nc1", "INHIBITION": -8.6}
{"compound": "Cc1cc(C(=O)N2CCC(n3cc(CO)nn3)CC2)ccc1F", "INHIBITION": 39.3}
{"compound": "CCc1cc(N(C)Cc2nonc2C)nc(N(C)C)n1", "INHIBITION": 31.7}
{"compound": "Cn1ccc(C(=O)N2C[C@@H]3CCN(c4cnccn4)C[C@@H]3C2)n1", "INHIBITION": 24}
{"compound": "Cc1ccnn1CCC(=O)N1CCCC1c1cc2cccnc2[nH]1", "note": "(stereo not given)", "INHIBITION": 6.26}
{"compound": "CC(=O)N1CCC2(CC1)CN(C(=O)c1cccnc1)c1ccc(F)cc12", "INHIBITION": 34.9}
{"compound": "Cc1ccc(CC(=O)N2CC[C@@H]3CN(CCN(C)C)CCO[C@@H]3C2)cc1", "INHIBITION": 47.8}
{"compound": "CC(CN(C)C)Nc1nc(O)cc(Cc2ccccc2F)n1", "note": "(stereo not given)", "INHIBITION": 39.3}
{"compound": "CCn1cc(C(=O)N2CCOC(c3nc(-c4cccs4)no3)C2)cn1", "note": "(stereo not given)", "INHIBITION": 73.8}
{"compound": "COc1cc(F)cc2sc(NC(=O)COCC3CCCO3)nc12", "note": "(stereo not given)", "INHIBITION": 16.1}
{"compound": "COc1ccc(C2=CCN(C(=O)C3CCS(=O)(=O)C3)CC2)cc1", "note": "(stereo not given)", "INHIBITION": 59.4}
{"compound": "CCn1cc2c(n1)CN(S(=O)(=O)c1cccnc1)CC2COC", "note": "(stereo not given)", "INHIBITION": 8.85}
{"compound": "CC(=O)N[C@@H]1CN(C(=O)c2cc3sccc3[nH]2)C[C@H]1c1ccc(C)o1", "INHIBITION": -7.94}
{"compound": "CN1CCc2[nH]cnc2C12CCN(Cc1ccc3nsnc3c1)CC2", "INHIBITION": 33.4}
{"compound": "Cc1ccc(CN2Cc3nnn(C)c3C(COCC3CC3)C2)o1", "note": "(stereo not given)", "INHIBITION": -14.7}
{"compound": "CSc1nsc(NC(=O)N(C)Cc2ccc3c(c2)OCO3)n1", "INHIBITION": -29.6}
{"compound": "c1cnc(N2CCCC3(CCN(CC4CCC4)C3)C2)nc1", "note": "(stereo not given)", "INHIBITION": 55.5}
{"compound": "O=C(NCc1cn2c(n1)CN(Cc1ccncc1)CC2)C1CCC1", "INHIBITION": 43.9}
{"compound": "Fc1cccc(CN2CCC[C@@H](Cn3nnc(-c4ccccn4)n3)C2)c1", "INHIBITION": 40.1}
{"compound": "O=C(O)c1ccccc1-c1ccc(CN2CCC(CO)C2)cn1", "note": "(stereo not given)", "INHIBITION": 33.2}
{"compound": "COc1ccc(CCNC(=O)CN2CCCC2c2noc(C)n2)cc1", "note": "(stereo not given)", "INHIBITION": -3.2}
{"compound": "CNc1cc(C2CN(Cc3coc(C)n3)CCO2)nc(C)n1", "note": "(stereo not given)", "INHIBITION": -3.31}
{"compound": "c1ccc(OCCN2CCN(c3ncnc4[nH]ccc34)CC2)cc1", "INHIBITION": 35.1}
{"compound": "COCCCC(=O)NS(=O)(=O)c1ccc2c(c1)OCCCO2", "INHIBITION": 38.6}
{"compound": "FC(F)(F)CCc1ncnn1-c1ccc2c(c1)OCO2", "INHIBITION": -147}
{"compound": "O=C(O)c1cnc(N2CCC(O)CC2)nc1COc1ccc(F)cc1", "INHIBITION": 46.1}
{"compound": "CCCN(Cc1cccc(OCCO)c1)Cc1ccccc1OC", "INHIBITION": 25}
{"compound": "CC(=O)Nc1ccc(SCC(O)COCc2ccc3c(c2)OCO3)cc1", "note": "(stereo not given)", "INHIBITION": 25.8}
{"compound": "CCN(Cc1ccccc1)C(=O)CN1CCOC(Cn2cncn2)C1", "note": "(stereo not given)", "INHIBITION": -122}
{"compound": "CCCn1ncc(C(=O)N2CCN(C3Cc4ccccc4C3)CC2)c1C", "INHIBITION": -20.8}
{"compound": "c1ccc(CN2CCOC3(COCCN(c4ncccn4)C3)C2)nc1", "note": "(stereo not given)", "INHIBITION": 20.1}
{"compound": "Cc1cc(C)n(CC(=O)N2CCC(Nc3cccnn3)CC2)n1", "INHIBITION": -7.95}
{"compound": "CN1CC2(CCN(C(=O)CCCOCc3ccccc3)C2)OC1=O", "note": "(stereo not given)", "INHIBITION": 12.4}
{"compound": "CNC(=O)CN1CCOCC2(CCCN(Cc3ccsc3)C2)C1", "note": "(stereo not given)", "INHIBITION": -17.1}
{"compound": "O=c1cccnn1CC1CN(CC2CCCC2)Cc2nccn2C1", "note": "(stereo not given)", "INHIBITION": -23.1}
{"compound": "CCNC(=O)CN1CCc2c(Br)ccc(F)c2C1", "INHIBITION": -18.3}
{"compound": "O=C(O)C1(Cc2ccc(Cl)cc2)CCN(c2ncccc2F)CC1", "INHIBITION": 52}
{"compound": "CC(CC(=O)NCCS(N)(=O)=O)C1CCCCC1", "note": "(stereo not given)", "INHIBITION": 16}
{"compound": "O=C(NC1CC1)N1C[C@H]2CN(Cc3cccc(F)c3)C(=O)[C@H]2C1", "INHIBITION": 60.2}
{"compound": "CCC(C)N(Cc1sccc1C)C(=O)c1cc(N)ccn1", "note": "(stereo not given)", "INHIBITION": 43.9}
{"compound": "CC(C)NC(=O)NCCCc1cccc(F)c1", "INHIBITION": 12.2}
{"compound": "c1cc(CN2CCOCC3(CCNCC3)C2)ccn1", "INHIBITION": 63.7}
{"compound": "Cn1cc(CC2CCN(C(=O)NCCCc3ccc(O)cc3)C2)cn1", "note": "(stereo not given)", "INHIBITION": 49.2}
{"compound": "COc1ccc(CN2CCOCC3(CCN(C4CCOCC4)C3)C2)cc1", "note": "(stereo not given)", "INHIBITION": 11.6}
{"compound": "CCc1cc(NC2CCS(=O)(=O)C2)nc(N2CCCCC2)n1", "note": "(stereo not given)", "INHIBITION": 52.6}
